Laboratory results as given in article PMC7862700, “An all-to-all approach to the identification of sequence-specific readers for epigenetic DNA modifications on cytosine”.

Legend:
Assay in all cases: DAPPL (digital affinity profiling via proximity ligation, sequencing); 10 mM Tris-HCl pH 7.5, 50 mM NaCl, 1 mM DTT, 4% glycerol, room temperature, 30 min; GST-TFs on glutathione beads, 16-mer random dsDNA library, 0.1% formaldehyde crosslink after washing; high values mean tight binding
Conditions in all cases: protein: recombinant; tags: N-terminal GST; dsDNA, one strand shown
FLI1 = molecular target: T1, FLI1 (Homo sapiens, UniProt Q01543 1-452)
T1 sequence: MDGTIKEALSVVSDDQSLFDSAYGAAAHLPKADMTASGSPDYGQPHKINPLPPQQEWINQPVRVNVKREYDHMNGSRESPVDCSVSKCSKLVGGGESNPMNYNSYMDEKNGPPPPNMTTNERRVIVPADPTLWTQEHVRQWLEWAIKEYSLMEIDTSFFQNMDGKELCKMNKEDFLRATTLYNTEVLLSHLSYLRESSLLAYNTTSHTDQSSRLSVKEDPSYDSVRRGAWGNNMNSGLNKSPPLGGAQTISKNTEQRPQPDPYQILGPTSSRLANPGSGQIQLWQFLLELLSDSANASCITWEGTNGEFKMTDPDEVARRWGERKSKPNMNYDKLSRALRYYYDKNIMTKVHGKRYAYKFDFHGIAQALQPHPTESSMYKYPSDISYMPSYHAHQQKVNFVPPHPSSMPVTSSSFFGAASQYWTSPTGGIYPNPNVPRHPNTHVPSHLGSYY
Summary of the method: (§1)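 Binding signal is defined as a hexamer's read frequency for one factor over its frequency for the tag-only sample. To obtain reads, GST-fused human transcription factors were expressed in yeast, captured on glutathione beads, barcoded with DNA and pooled with that sample. Pools met 200 nmole of a 16-mer random double-stranded DNA library in Tris/NaCl/DTT/glycerol buffer for 30 min at room temperature before washing, 0.1% formaldehyde crosslinking, proximity ligation (BsaI/T4 ligase, 1 h, 37 °C), PCR and Illumina NextSeq500 sequencing.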

ELK1 = molecular target: T2, ELK1 (Homo sapiens, UniProt P19419 1-428)
T2 sequence: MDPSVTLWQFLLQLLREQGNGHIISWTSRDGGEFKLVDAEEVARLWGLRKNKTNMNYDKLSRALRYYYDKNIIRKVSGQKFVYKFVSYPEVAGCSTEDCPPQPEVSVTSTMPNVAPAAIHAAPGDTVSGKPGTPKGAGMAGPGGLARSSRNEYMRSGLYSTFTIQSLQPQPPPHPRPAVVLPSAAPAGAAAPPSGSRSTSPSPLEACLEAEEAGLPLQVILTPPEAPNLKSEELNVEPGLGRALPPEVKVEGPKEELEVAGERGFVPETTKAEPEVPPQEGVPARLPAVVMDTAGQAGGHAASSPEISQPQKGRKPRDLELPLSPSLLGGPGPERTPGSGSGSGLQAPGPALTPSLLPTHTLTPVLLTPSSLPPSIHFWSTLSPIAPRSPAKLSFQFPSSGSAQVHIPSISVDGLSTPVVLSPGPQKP
Summary of the method: as §1

GABPA = molecular target: T3, GABPA (Homo sapiens, UniProt Q06546 1-454)
T3 sequence: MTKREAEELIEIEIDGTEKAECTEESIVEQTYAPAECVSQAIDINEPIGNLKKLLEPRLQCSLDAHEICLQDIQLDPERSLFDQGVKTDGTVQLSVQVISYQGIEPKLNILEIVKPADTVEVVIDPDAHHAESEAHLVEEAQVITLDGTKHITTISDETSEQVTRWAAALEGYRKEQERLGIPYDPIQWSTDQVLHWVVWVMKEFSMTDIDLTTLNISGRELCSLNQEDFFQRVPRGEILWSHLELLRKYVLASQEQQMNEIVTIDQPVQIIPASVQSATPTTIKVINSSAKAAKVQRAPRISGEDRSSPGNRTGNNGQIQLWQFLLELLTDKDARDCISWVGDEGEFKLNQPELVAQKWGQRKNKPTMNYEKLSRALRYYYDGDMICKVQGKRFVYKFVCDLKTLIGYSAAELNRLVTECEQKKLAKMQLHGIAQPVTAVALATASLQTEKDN
Summary of the method: as §1

ERG = molecular target: T4, ERG (Homo sapiens, UniProt P11308 1-479)
T4 sequence: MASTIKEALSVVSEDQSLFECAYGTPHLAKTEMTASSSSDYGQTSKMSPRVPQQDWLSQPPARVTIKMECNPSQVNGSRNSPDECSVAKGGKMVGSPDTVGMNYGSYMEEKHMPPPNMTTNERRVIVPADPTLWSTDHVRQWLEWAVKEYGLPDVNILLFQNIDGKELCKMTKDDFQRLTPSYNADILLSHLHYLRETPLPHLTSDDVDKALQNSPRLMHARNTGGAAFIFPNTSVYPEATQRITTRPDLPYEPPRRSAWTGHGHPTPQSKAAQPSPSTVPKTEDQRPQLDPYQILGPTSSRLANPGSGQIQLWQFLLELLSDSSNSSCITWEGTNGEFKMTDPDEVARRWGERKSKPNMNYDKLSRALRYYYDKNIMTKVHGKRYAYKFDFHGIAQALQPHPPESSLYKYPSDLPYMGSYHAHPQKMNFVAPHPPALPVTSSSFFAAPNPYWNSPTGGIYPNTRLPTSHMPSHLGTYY
Summary of the method: as §1

ELF1 = ELF1 (Homo sapiens, UniProt P32519 1-619)
Summary of the method: as §1

EHF = molecular target: T5, EHF (Homo sapiens, UniProt Q9NZC4 1-300)
T5 sequence: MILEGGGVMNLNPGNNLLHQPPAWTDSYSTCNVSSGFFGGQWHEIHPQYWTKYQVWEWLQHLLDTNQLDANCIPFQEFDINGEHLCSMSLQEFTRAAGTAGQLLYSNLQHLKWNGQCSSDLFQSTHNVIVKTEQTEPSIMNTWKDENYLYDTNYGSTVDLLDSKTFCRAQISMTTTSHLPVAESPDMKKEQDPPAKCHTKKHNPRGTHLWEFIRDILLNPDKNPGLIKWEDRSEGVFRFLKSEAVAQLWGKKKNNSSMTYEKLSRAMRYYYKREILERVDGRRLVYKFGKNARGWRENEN
Summary of the method: as §1

SPIB = SPIB (Homo sapiens, UniProt Q01892 1-262)
Summary of the method: as §1

ELK3 = molecular target: T6, ELK3 (Homo sapiens, UniProt P41970 1-407)
T6 sequence: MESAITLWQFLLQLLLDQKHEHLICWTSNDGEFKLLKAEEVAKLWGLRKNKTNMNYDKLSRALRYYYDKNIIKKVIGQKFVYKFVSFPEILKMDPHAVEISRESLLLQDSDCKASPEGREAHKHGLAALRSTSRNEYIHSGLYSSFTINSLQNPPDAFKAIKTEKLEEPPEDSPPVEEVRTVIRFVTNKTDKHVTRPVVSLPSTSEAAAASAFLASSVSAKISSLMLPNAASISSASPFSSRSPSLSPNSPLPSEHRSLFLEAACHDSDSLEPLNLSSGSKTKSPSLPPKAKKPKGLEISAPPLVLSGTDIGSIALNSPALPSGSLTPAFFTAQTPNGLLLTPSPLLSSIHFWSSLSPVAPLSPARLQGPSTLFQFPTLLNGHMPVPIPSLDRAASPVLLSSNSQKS
Summary of the method: as §1

FEV = molecular target: T7, FEV (Homo sapiens, UniProt Q99581 1-238)
T7 sequence: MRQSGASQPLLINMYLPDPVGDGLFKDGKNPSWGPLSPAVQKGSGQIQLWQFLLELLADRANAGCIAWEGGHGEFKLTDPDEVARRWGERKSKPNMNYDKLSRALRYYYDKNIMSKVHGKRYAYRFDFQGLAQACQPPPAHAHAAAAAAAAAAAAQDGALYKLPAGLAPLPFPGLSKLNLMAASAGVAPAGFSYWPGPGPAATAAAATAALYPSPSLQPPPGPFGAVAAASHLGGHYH
Summary of the method: as §1

ETV5 = ETV5 (Homo sapiens, UniProt P41161 1-510)
Summary of the method: as §1

SPIC = molecular target: T8, SPIC (Homo sapiens, UniProt Q8N5J4 1-248)
T8 sequence: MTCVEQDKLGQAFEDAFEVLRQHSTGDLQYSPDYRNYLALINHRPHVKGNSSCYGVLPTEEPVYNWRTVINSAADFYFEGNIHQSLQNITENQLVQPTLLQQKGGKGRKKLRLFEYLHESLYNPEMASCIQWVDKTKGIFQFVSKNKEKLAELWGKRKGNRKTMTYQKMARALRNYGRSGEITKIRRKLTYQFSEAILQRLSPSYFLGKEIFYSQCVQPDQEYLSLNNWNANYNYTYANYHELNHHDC
Summary of the method: as §1

ELF4 = ELF4 (Homo sapiens, UniProt Q99607 1-663)
Summary of the method: as §1

ETV1 = ETV1 (Homo sapiens, UniProt P50549 1-477)
Summary of the method: as §1

ERF = molecular target: T9, ERF (Homo sapiens, UniProt P50548 1-548)
T9 sequence: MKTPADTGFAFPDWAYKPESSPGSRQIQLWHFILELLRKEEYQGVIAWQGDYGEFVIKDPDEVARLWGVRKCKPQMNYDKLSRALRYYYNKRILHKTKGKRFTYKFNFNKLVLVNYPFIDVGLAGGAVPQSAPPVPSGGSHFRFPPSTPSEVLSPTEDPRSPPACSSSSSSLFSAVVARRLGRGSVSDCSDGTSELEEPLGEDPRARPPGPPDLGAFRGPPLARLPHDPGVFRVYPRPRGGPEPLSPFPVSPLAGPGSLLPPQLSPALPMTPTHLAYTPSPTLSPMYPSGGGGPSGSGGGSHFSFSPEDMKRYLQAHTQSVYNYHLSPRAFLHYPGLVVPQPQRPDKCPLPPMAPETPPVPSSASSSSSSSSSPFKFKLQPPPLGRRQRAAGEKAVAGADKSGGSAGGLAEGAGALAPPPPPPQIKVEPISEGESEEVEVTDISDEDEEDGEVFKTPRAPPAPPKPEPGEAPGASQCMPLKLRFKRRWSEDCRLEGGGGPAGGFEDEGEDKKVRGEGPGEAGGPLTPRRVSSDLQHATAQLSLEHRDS
Summary of the method: as §1

ETV3L = molecular target: T10, ETV3L (Homo sapiens, UniProt Q6ZN32 1-361)
T10 sequence: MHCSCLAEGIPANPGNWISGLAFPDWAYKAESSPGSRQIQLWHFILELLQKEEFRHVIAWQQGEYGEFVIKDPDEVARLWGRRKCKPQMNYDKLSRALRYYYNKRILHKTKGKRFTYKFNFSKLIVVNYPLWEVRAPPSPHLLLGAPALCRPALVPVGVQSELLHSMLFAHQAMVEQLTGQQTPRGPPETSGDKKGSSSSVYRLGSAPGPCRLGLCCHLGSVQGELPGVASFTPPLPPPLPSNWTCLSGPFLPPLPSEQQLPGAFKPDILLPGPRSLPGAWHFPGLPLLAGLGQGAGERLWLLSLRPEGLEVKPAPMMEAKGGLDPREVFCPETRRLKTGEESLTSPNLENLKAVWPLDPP
Summary of the method: as §1

ETS2 = molecular target: T11, ETS2 (Homo sapiens, UniProt P15036 1-469)
T11 sequence: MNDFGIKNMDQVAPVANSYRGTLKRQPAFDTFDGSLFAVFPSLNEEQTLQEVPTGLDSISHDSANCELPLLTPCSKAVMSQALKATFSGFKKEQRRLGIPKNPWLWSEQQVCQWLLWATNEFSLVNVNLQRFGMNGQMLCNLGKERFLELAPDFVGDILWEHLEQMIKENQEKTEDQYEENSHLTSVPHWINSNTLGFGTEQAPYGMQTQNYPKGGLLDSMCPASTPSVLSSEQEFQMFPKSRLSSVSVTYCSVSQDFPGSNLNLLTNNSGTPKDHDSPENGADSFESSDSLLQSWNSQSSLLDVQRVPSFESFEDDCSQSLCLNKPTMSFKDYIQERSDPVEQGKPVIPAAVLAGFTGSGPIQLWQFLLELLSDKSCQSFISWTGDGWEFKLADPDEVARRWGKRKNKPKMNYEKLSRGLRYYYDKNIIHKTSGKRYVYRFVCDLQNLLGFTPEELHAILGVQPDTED
Summary of the method: as §1

SPDEF = molecular target: T12, SPDEF (Homo sapiens, UniProt O95238 1-335)
T12 sequence: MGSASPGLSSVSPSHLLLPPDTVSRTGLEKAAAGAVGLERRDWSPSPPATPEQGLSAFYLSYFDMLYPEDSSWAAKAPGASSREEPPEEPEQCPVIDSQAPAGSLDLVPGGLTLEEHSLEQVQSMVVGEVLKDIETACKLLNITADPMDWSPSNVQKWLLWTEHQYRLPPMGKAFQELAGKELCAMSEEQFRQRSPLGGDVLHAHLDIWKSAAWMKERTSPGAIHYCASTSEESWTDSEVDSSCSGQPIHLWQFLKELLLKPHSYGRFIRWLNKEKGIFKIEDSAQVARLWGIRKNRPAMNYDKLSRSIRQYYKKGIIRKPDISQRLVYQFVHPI
Summary of the method: as §1

ETV3 = molecular target: T13, ETV3 (Homo sapiens, UniProt P41162-2 1-143)
T13 sequence: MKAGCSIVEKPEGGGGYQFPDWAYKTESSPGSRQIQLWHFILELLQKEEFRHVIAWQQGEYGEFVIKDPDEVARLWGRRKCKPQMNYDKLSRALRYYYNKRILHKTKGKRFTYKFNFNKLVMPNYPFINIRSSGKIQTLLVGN
Summary of the method: as §1

ETV6 = ETV6 (Homo sapiens, UniProt P41212 1-452)
Summary of the method: as §1

Sequence of SPIB (Q01892 whole entry): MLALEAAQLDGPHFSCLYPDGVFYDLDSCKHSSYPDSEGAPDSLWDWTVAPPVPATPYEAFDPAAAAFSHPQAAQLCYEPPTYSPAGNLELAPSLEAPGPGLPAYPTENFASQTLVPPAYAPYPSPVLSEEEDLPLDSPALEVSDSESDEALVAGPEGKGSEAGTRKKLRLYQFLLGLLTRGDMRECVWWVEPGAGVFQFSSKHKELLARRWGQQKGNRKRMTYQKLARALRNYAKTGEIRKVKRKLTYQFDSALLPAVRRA
Sequence of ETV5 (P41161 whole entry): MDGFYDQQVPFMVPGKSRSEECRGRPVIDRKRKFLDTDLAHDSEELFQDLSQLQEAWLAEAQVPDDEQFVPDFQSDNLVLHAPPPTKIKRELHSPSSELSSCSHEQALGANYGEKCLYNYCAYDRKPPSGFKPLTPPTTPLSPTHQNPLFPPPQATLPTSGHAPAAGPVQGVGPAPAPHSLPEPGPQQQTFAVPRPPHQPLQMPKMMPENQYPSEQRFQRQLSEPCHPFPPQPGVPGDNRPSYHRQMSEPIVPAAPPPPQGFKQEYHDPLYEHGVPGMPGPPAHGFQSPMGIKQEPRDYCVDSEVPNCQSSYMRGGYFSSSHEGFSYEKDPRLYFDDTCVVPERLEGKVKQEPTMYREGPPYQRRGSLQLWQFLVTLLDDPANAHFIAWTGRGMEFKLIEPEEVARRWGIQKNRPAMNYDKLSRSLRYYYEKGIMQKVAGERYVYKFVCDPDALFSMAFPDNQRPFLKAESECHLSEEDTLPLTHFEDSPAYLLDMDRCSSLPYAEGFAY
Sequence of ELF1 (P32519 whole entry): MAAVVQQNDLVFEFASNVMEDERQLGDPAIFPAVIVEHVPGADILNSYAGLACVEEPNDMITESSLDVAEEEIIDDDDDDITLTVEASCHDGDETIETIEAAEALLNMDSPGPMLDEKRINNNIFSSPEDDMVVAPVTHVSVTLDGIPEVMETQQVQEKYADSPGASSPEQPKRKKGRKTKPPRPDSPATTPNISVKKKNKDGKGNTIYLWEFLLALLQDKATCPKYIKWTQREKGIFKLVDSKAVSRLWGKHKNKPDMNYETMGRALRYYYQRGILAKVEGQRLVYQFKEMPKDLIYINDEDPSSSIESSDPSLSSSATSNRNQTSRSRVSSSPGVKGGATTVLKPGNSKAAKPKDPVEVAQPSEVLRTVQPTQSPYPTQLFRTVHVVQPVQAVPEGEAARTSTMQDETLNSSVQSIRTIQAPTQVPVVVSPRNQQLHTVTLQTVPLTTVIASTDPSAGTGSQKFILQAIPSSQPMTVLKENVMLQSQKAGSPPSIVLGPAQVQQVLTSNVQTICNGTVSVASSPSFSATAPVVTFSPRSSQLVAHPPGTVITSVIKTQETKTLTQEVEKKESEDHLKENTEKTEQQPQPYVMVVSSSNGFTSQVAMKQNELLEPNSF
Sequence of ETV1 (P50549 whole entry): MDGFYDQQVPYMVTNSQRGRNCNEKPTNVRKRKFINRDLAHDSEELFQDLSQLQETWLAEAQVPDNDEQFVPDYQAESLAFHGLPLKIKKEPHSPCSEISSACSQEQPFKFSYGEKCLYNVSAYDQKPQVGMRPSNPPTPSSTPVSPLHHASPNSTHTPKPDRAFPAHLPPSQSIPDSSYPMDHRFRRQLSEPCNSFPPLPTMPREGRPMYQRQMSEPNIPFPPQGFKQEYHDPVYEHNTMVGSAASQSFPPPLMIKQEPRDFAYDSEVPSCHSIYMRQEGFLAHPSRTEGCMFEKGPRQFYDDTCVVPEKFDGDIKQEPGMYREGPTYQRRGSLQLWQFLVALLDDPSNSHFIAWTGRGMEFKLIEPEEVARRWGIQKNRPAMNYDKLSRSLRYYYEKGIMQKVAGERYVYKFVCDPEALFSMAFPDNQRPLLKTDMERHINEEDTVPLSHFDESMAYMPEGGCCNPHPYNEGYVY
Sequence of ETV6 (P41212 whole entry): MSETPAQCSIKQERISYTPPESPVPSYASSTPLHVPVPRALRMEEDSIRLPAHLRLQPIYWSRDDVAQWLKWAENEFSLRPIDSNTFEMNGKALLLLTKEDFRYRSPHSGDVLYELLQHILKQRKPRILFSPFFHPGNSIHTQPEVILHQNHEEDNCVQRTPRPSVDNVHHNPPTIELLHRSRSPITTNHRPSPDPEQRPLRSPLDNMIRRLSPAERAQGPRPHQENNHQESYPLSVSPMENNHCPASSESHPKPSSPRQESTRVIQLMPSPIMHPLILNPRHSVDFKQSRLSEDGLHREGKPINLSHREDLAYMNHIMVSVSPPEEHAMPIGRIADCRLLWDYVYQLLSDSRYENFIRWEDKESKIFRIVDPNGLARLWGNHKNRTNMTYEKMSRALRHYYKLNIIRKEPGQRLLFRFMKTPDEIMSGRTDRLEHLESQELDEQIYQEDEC
Sequence of ELF4 (Q99607 whole entry): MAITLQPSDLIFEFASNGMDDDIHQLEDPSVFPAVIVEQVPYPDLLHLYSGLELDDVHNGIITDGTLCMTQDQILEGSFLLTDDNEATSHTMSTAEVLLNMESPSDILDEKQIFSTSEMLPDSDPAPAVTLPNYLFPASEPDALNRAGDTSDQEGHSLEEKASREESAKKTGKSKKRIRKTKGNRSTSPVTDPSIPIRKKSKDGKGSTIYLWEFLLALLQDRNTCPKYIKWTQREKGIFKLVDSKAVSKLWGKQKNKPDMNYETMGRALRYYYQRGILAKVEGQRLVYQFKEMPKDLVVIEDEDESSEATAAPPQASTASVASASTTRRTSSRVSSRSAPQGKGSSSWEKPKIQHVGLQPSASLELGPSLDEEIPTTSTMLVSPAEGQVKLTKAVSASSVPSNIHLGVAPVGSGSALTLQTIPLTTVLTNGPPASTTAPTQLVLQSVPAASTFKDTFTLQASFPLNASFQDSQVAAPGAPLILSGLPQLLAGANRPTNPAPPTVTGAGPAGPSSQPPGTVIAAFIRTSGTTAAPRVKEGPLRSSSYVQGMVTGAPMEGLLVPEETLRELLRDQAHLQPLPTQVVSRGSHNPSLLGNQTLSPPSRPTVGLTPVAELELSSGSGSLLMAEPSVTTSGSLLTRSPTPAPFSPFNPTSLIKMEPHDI

GCAACC
binding signal (FLI1): 1.06 fold enrichment (6-mer frequency, TF over GST control)
binding signal (ELK1): 1.07 fold enrichment (6-mer frequency, TF over GST control)
binding signal (GABPA): 1.06 fold enrichment (6-mer frequency, TF over GST control)
binding signal (ERG): 1.04 fold enrichment (6-mer frequency, TF over GST control)
binding signal (ELF1): 1.13 fold enrichment (6-mer frequency, TF over GST control)
binding signal (EHF): 1.11 fold enrichment (6-mer frequency, TF over GST control)
binding signal (SPIB): 1.04 fold enrichment (6-mer frequency, TF over GST control)
binding signal (ELK3): 1.09 fold enrichment (6-mer frequency, TF over GST control)
binding signal (FEV): 1.17 fold enrichment (6-mer frequency, TF over GST control)
binding signal (ETV5): 1.04 fold enrichment (6-mer frequency, TF over GST control)
binding signal (SPIC): 1.09 fold enrichment (6-mer frequency, TF over GST control)
binding signal (ELF4): 1.03 fold enrichment (6-mer frequency, TF over GST control)
binding signal (ETV1): 1.02 fold enrichment (6-mer frequency, TF over GST control)
binding signal (ERF): 1.1 fold enrichment (6-mer frequency, TF over GST control)
binding signal (ETV3L): 1.03 fold enrichment (6-mer frequency, TF over GST control)
binding signal (ETS2): 1.03 fold enrichment (6-mer frequency, TF over GST control)
binding signal (SPDEF): 1.13 fold enrichment (6-mer frequency, TF over GST control)
binding signal (ETV3): 1.02 fold enrichment (6-mer frequency, TF over GST control)
binding signal (ETV6): 1.02 fold enrichment (6-mer frequency, TF over GST control)
